Source: PubChem BioAssay (National Center for Advancing Translational Sciences (NCATS))
The list is not random: actives were taken first. Their share in the collection is about 22%.
Shiga toxin inh = Shiga toxin inhibition | inhibition, % at 38.7 µM | AID 2315 | Vero cells, Shiga toxin protein synthesis inhibition reporter | 290,000 tested, 9.2% active; in the data active means inhibition mostly above about 28%, no sharp cut-off; inactive means mostly below about 43%; further: 0% is about no effect
Pf growth 96h = P. falciparum growth inhibition at 96 hour, primary screen for plastid delayed-death inhibitors | P. falciparum luciferase reporter growth, 96 h | Potency, µM (highest dose often 28.7 µM), inactives show at the top dose activity change, negative = inhibition, actives largely listed as inhibitors | 320,000 tested, 6.9% active | AID 504834; further: potency means the concentration at half of the fitted maximal effect; on the % scale 0 is the no-effect control and ±100 the full control effect
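Compounds incubated with erythrocytes infected by luciferase-expressing P. falciparum (2% hematocrit, 0.05% parasitemia final) for 96 hours, 37 C in 5% CO2. Growth inhibition scored as decreased luciferase luminescence.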
Pf growth 48h = inhibits P. falciparum growth in the first generation, 48 h; P. falciparum luciferase growth in erythrocytes, 48 h; Potency, µM (doses to about 28.7 µM), inactives show at the top dose activity change, negative = inhibition, hits mostly inhibitors; 310,000 tested, 5.9% active; AID 504832; further: potency means the concentration at half of the fitted maximal effect; on the % scale 0 is the no-effect control and ±100 the full control effect
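Compounds are pin-transferred into medium, infected erythrocytes (2% hematocrit, 0.1% parasitemia final) are added, and plates sit one parasite generation at 37 C in 5% CO2. Detection reagent is then added and luminescence measured.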
LmPK inhibitor = LmPK (Leishmania mexicana) enzyme inhibition. Q27686. purified LmPK, Kinase-Glo ATP luminescence, 1 h. Potency, µM (series often up to 57.5 µM), inactives show at the highest dose activity change, negative = inhibition, actives largely listed as inhibitors. 290,000 tested, 0.37% active. AID 1721; further: potency means the concentration at half of the fitted maximal effect; on the % scale 0 is the no-effect control and ±100 the full control effect
Target sequence (Q27686 whole entry, looked up): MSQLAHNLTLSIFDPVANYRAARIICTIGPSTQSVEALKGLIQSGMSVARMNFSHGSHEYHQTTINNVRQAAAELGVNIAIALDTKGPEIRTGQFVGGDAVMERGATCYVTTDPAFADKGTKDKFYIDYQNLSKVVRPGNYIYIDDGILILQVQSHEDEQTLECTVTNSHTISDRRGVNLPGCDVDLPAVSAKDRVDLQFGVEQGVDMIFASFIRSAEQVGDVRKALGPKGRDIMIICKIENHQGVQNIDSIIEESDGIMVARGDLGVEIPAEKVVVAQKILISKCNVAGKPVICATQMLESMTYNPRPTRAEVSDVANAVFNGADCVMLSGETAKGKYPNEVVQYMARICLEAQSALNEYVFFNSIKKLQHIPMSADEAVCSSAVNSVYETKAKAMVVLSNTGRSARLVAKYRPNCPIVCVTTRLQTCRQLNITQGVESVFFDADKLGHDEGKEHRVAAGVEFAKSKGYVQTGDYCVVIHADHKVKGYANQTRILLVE
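Screened at intermediate enzyme activity to detect both inhibitors and activators: LmPK at 0.1 nM, with a 0.5 nM enzyme column as activation reference. PEP 0.5 mM, ADP 0.1 mM; ATP detected by luminescence after 1 h.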
CHX counter = affects cycloheximide protein synthesis inhibition readout, counter-screen | 300,000 tested, 12% active | max response, % | cell reporter, cycloheximide protein synthesis inhibition counterscreen; in the data active means max response mostly above about 13%, no sharp cut-off; inactive means mostly below about 14%; further: read at 38.3 µM for the half of the compounds with a filed dose; 0% is about no effect
* hit, by the source's call; ? = inconclusive; . = no result shown; [ ] = dose if it differs, or a comment. Unless noted, the call rests on the fitted dose curve; in most records, active means well fitted inhibition curve with a large enough effect; inconclusive means small, poorly fitted or top-dose-only effect, or another doubt; inactive means no such curve, though single readings can be large or run the other way.

SMILES	Shiga toxin inh	Pf growth 96h	Pf growth 48h	LmPK inhibitor	CHX counter
O=C(Nc1cccc(C(F)(F)F)c1)c1cc(-c2ccco2)on1	15	-15%	35%	-2%	8
Fc1ccc(CSc2nc3ccccc3[nH]2)c2ccccc12	18	?	.	0%	11
O=[N+]([O-])c1ccc(/C=N/N=C/c2ccc([N+](=O)[O-])o2)o1	6	-5%	4.1µM*	6%	10
CSc1ccccc1NC(=O)c1ccc(N2CC3CC(C2)c2cccc(=O)n2C3)c(NC(=O)c2cccnc2)c1 (stereo not given)	-10	53%	-13%	-3%	-3
Oc1ccccc1C=NC1=NN(c2cccc(C(F)(F)F)c2)CC1	3	2.1µM*	35%	-9%	5
CNc1nc2c(C)cccn2c(=O)c1C=NCc1ccccc1	-14	12%	.	4%	-2
Cc1ccc(NC(=O)/C(Cl)=C/c2ccccc2)cc1C	95*	?	320%	-21%	45*
CC(=O)Oc1ccc(/C=N/NC(=S)Nc2ccccc2)cc1	35	13%	157%	-7%	53*
O=C(O)c1ccc(-c2sc(Nc3ccccc3)n[n+]2-c2ccc(F)cc2)cc1	-5	30%	21%	0%	-2
COc1ccc(CCNC(=O)CNC(=O)Cn2ccc3ccccc3c2=O)cc1OC	-3	-6%	0%	-6%	-4
Cn1ncc2c(Nc3cccc([N+](=O)[O-])c3)ncnc21	-5	-2%	29%	5%	-6
O=C(Nc1ccccc1)C(=O)Nc1cccnc1	53*	243%	161%	14µM*	32*
O=C(COC(=O)Cc1ccccc1F)Nc1cccc(S(=O)(=O)NC2=NCCCCC2)c1	-17	23%	-10%	3%	8
COCCn1c(C)cc(/C=C2/NC(=O)N(c3ccc(Cl)cc3)C2=O)c1C	16	?	?	-1%	55*
COc1ccccc1N(C)S(=O)(=O)c1ccc(C)c(C(=O)Nc2nccs2)c1	.	?	12µM*	.	.
Cc1c2c(n3c(nc4ccccc43)c1C#N)N(CCN(C)C)CC2	-25	74%	2.1µM*	-5%	1
Cn1c(COc2ccc([N+](=O)[O-])cc2)nnc1SCC(=O)NCC1CCCO1 (stereo not given)	-5	?	20%	9%	-12
O=C(NNC(=O)c1cc(-c2ccc(Cl)cc2)nc2ccccc12)c1csc(N2CCOCC2)n1	.	-14%	?	.	.
CC(=O)c1ccc(NC(=O)CN2CCCCCC2)cc1	37	32%	22%	-2%	18
Cn1cc(CCNC(=O)CC2C(=O)NCCN2CC(c2ccccc2)c2ccccc2)cn1 (stereo not given)	10	?	-19%	11%	0
COC(=O)c1ccc(C2Nc3ccc(/C(C)=N/NC(=O)C(OC)c4ccccc4)cc3C3C=CCC32)cc1 (stereo not given)	1	4.1µM*	?	-6%	-4
c1ccc2c(c1)Cn1c-2nc2ccccc21	62*	-17%	176%	14µM*	32*
CCN(CC)CCn1c(=N)n(CC(O)c2ccco2)c2ccccc21 (stereo not given)	-3	?	?	1%	-3
CC(=O)Nc1cccc(-c2cc(-c3c(Cl)cccc3Cl)no2)c1	4	-18%	?	5%	-3
COc1ccc(C2Nc3ccccc3NC3=C2C(=O)CC(C)(C)C3)cc1OC (stereo not given)	2	-23%	0%	8%	5
SMILES	Shiga toxin inh	Pf growth 96h	Pf growth 48h	LmPK inhibitor	CHX counter
O=C(c1cc(-c2ccccc2O)on1)N1CCOCC1	80*	212%	114%	-13%	31*
C=CCNC(=O)c1ccc(OC2CCN(S(=O)(=O)N(C)C)CC2)cc1	95*	0%	-9%	0%	51*
CCN(CC)S(=O)(=O)c1ccc(N/N=C(\C)c2ccncc2)nc1	3	12%	?	6%	-6
c1cc(-c2cnn3cc(-c4ccc(OCCN5CCCCC5)cc4)cnc23)ccn1	27*	.	.	.	40*
CC1(C)OC(=O)C(=NNc2ccc(Cl)cc2)C(=O)O1	63*	-8%	.	-3%	60*
COc1ccc(NC(=O)CSc2nnc(Cn3nnc4ccccc43)n2C)cc1	-21	.	8%	-2%	5
